# Assay results as given in PubChem BioAssay (NCATS).
# Records with an inconclusive call do not appear. A call without a number means that no potency is given here. Calls of active or inactive are those of the source. Calls follow the shape of the dose curve; as a rule, active = well fitted curve in the direction sought with a large enough effect; inconclusive = small, poorly fitted or top-dose-only effect, or another doubt; inactive = no such curve, though single readings can be large; an effect the other way counts as inactive or inconclusive.
# Tests used:
# [1] = qHTS of pediatric cancer cell lines to identify multiple opportunities for drug repurposing: Primary screen for U-2 OS cells (AID 1347096); also: nearly all actives have a fitted effect of over 50% in size
# How it was run: (§1)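 Cells (500-1,000/well) in growth media were settled 5 h at 37 degrees C, then given compounds for 48 h. Viability was read as CellTiter-Glo luminescence. Primary runs used MIPE at 11 points (0.78 nM-46 µM) and NPC at 8 points (0.59 nM-46 µM); follow-ups used 11 points.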
# [2] = qHTS of pediatric cancer cell lines to identify multiple opportunities for drug repurposing: Primary screen for LAN-5 cells (AID 1347100)
# How it was run: as §1
# [3] = qHTS of pediatric cancer cell lines to identify multiple opportunities for drug repurposing: Primary screen for BT-12 cells (AID 1347101); also: nearly all actives have a fitted effect of over 25% in size
# How it was run: (§2)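 Cells (500-1,000/well) rested 5 h, then received compounds for 48 h; metabolically active cells were measured by CellTiter-Glo luminescence. Final concentrations spanned up to 46 µM (MIPE, 11-point) or 0.59 nM-46 µM (NPC, 8-point) in primary screens, 11-point in follow-ups.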
# [4] = qHTS of pediatric cancer cell lines to identify multiple opportunities for drug repurposing: Primary screen for Rh18 cells (AID 1347102); also: nearly all actives have a fitted effect of over 65% in size
# How it was run: as §1
# [5] = qHTS of pediatric cancer cell lines to identify multiple opportunities for drug repurposing: Primary screen for TC32 cells (AID 1347089); also: nearly all actives have a fitted effect of over 60% in size
# How it was run: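 TC32 cells, 500-1,000/well in growth medium, compound-treated 48 h at 37 °C; viability from CellTiter-Glo luminescence. Primary screen: MIPE 11-point (0.78 nM–46 µM final), NPC 8-point (0.59 nM–46 µM final); confirmatory at 11-point dilutions.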
# [6] = qHTS of pediatric cancer cell lines to identify multiple opportunities for drug repurposing: Primary screen for A673 cells (AID 1347092); also: nearly all actives have a fitted effect of over 45% in size
# How it was run: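 A673 cells (500-1,000 cells/well) were treated 48 hours at 37 degrees C with compounds at 11-point (0.78 nM to 46 µM) or 8-point (0.59 nM to 46 µM) dilutions. Viability read by CellTiter-Glo luminescence; concentration-response curves fitted.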
# [7] = qHTS of pediatric cancer cell lines to identify multiple opportunities for drug repurposing: Primary screen for SK-N-MC cells (AID 1347093)
# How it was run: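 Metabolically active cells were quantified by ATP-dependent luminescence (CellTiter-Glo, 15 min at room temperature) following 48 h treatment. Cells had been plated at 500-1,000 per well and settled for 5 h beforehand.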
# [8] = qHTS of pediatric cancer cell lines to identify multiple opportunities for drug repurposing: Primary screen for NB-EBc1 cells (AID 1347095)
# How it was run: (§3)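 Viability was measured as metabolically active cells after 48 hours of treatment, read by CellTiter-Glo luminescence. Compounds were tested at multiple final concentrations, giving concentration-response curves.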
# [9] = qHTS of pediatric cancer cell lines to identify multiple opportunities for drug repurposing: Primary screen for SK-N-SH cells (AID 1347098); also: nearly all actives have a fitted effect of over 65% in size
# How it was run: as §2
# [10] = qHTS of pediatric cancer cell lines to identify multiple opportunities for drug repurposing: Primary screen for NB1643 cells (AID 1347099); also: nearly all actives have a fitted effect of over 50% in size
# How it was run: as §3
# [11] = qHTS of pediatric cancer cell lines to identify multiple opportunities for drug repurposing: Primary screen for BT-37 cells (AID 1347094)
# How it was run: as §3
# [12] = qHTS of pediatric cancer cell lines to identify multiple opportunities for drug repurposing: Primary screen for OHS-50 cells (AID 1347103); also: nearly all actives have a fitted effect of over 40% in size
# How it was run: as §2
# [13] = qHTS of pediatric cancer cell lines to identify multiple opportunities for drug repurposing: Primary screen for DAOY cells (AID 1347090); also: nearly all actives have a fitted effect of over 55% in size
# How it was run: (§4)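 Eight- or eleven-point concentration series, 48 h treatment at 37 degrees C in growth media; readout CellTiter-Glo luminescence. Potency and efficacy were taken from the concentration-response curves.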
# [14] = qHTS of pediatric cancer cell lines to identify multiple opportunities for drug repurposing: Primary screen for SJ-GBM2 cells (AID 1347091)
# How it was run: as §4
# [15] = qHTS of pediatric cancer cell lines to identify multiple opportunities for drug repurposing: Primary screen for Saos-2 cells (AID 1347097); also: nearly all actives have a fitted effect of over 40% in size
# How it was run: as §3
# Potency is read from the fitted curve at half-maximal effect.
Structure (SMILES),Potency [1],Potency [2],Potency [3],Potency [4],Potency [5],Potency [6],Potency [7],Potency [8],Potency [9],Potency [10],Potency [11],Potency [12],Potency [13],Potency [14],Potency [15]
C#C[C@]1(OC(C)=O)CC[C@H]2[C@@H]3CCC4=C/C(=N/O)CC[C@@H]4[C@H]3CC[C@@]21CC,inactive,23.7 µM (active),inactive,inactive,,,,,,,,,,,
O=c1[nH]c(=O)n([C@H]2C[C@H](O)[C@@H](CO)O2)cc1F,inactive,1.33 µM (active),,inactive,0.264 µM (active),0.841 µM (active),6.68 µM (active),2.37 µM (active),inactive,inactive,,,,,
CCN(CC)CCNc1ccc(CO)c2sc3ccccc3c(=O)c12,,13.3 µM (active),13.8 µM (active),,,,21.1 µM (active),7.5 µM (active),17.2 µM (active),16.8 µM (active),17.4 µM (active),24.6 µM (active),,,
CC(O)Cn1cnc2c1c(=O)n(C)c(=O)n2C (centres undefined),inactive,inactive,inactive,inactive,,inactive,inactive,inactive,inactive,inactive,inactive,inactive,inactive,inactive,inactive
Cc1c[nH]c2ccccc12,inactive,inactive,inactive,inactive,,inactive,,,inactive,inactive,inactive,inactive,inactive,inactive,inactive
CCCCCCCCCCCCCC(=O)OC(C)C,inactive,inactive,inactive,inactive,,inactive,inactive,inactive,inactive,inactive,inactive,inactive,inactive,inactive,inactive
CC[C@H](c1ccc(O)cc1)[C@@H](CC)c1ccc(O)cc1,,inactive,,inactive,,,,,19.4 µM (active),,,,,3.35 µM (active),
CCCCc1cc2ccccc2c(OCCN(C)C)n1,inactive,inactive,inactive,inactive,inactive,inactive,,inactive,,inactive,,15.5 µM (active),inactive,,
CCCCCN=C(N)N/N=C/c1c[nH]c2ccc(OC)cc12,,26.6 µM (active),13.8 µM (active),9.44 µM (active),,,,,4.33 µM (active),,24.6 µM (active),11 µM (active),,,
Cc1ccc2c(Br)cc(Br)c(O)c2n1,,11.9 µM (active),,,,2.66 µM (active),11.9 µM (active),2.99 µM (active),,15 µM (active),8.71 µM (active),11 µM (active),8.41 µM (active),13.3 µM (active),
CCCCN=C(N)N=C(N)N,inactive,inactive,inactive,inactive,inactive,,inactive,inactive,inactive,inactive,inactive,,inactive,,inactive
CCCCCCCCCCCCCC[N+](C)(C)Cc1ccccc1,,21.1 µM (active),6.92 µM (active),5.96 µM (active),,13.3 µM (active),11.9 µM (active),,30.7 µM (active),,24.6 µM (active),4.37 µM (active),,21.1 µM (active),23.7 µM (active)
CCN1/C(=C/C=C/c2sc3ccccc3[n+]2CC)Sc2ccccc21,9.2 µM (active),,0.601 µM (active),1.03 µM (active),1.29 µM (active),0.58 µM (active),1.3 µM (active),,1.89 µM (active),2.91 µM (active),1.35 µM (active),0.601 µM (active),1.16 µM (active),,0.92 µM (active)
NC(N)=NN=C(/C=C/c1ccc([N+](=O)[O-])o1)/C=C/c1ccc([N+](=O)[O-])o1,,2.11 µM (active),0.978 µM (active),1.19 µM (active),6.64 µM (active),1.06 µM (active),,5.31 µM (active),3.86 µM (active),15 µM (active),11 µM (active),,10.6 µM (active),,
